Results published in PMC4336329 (PLoS ONE, 2015).
About 14,000 (4.5%) of roughly 310,000 compounds showed an effect of 50% or more. The effect is printed as a negative number. This is one part of a sample in which strong results are shown more often than they occur.

molecular target: human ether-à-go-go-related gene (hERG) potassium channel (human, UniProt Q12809); test: primary screen, population patch clamp on CHO cells stably expressing hERG; higher = less effect of the substance
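Further: peak tail current of the secondary pulse compared with the same well before compound.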

human ether-à-go-go-related gene (hERG) potassium channel, sequence (Q12809 whole entry, looked up): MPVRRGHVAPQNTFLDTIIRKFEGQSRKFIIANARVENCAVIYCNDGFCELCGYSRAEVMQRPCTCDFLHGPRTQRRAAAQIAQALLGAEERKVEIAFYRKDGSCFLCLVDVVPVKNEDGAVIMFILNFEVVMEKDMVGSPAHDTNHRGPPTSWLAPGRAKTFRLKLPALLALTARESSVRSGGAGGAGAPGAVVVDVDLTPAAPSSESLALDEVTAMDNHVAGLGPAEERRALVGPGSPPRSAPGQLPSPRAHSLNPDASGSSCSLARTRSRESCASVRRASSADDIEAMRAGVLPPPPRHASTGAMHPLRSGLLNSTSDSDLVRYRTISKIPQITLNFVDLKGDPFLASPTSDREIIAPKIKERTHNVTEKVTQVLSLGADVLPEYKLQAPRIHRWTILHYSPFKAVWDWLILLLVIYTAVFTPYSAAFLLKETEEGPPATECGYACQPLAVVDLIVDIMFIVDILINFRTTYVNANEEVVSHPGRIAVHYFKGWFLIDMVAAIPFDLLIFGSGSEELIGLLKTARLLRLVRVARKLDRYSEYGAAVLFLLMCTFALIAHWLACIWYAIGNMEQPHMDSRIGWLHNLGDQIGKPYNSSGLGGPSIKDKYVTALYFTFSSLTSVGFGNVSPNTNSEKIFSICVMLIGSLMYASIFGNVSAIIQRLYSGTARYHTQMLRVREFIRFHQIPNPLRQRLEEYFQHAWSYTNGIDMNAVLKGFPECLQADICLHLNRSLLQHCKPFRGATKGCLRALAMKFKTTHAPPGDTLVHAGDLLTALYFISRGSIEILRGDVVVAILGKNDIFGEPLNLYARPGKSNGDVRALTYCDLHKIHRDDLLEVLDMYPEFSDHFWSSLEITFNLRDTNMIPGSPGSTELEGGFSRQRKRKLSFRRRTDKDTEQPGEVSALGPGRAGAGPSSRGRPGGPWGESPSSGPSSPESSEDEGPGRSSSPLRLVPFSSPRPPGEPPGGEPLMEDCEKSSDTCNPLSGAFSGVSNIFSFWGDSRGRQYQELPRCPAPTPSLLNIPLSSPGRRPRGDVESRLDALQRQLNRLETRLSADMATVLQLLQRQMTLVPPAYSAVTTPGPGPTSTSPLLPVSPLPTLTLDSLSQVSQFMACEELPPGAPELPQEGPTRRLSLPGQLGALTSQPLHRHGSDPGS

Compound | hERG current change (%, negative = inhibition) at 10uM
COc1ccc(CNS(=O)(=O)c2cc(-c3cc(C)no3)ccc2OC)cc1OC | 2.57%
O=c1ccc(-c2ccccc2)nn1Cc1ccc(Cl)cc1 | 2.52%
CCN(CC(=O)NCc1cccs1)C(=O)c1ccc(S(=O)(=O)N(CC)c2ccccc2)cc1 | -61.4%
CCOc1ccc(C(=O)Nc2cccc(-c3ccc4nncn4n3)c2)cc1 | 12.5%
O=C(CSc1ccc2nnc(-c3ccccn3)n2n1)Nc1ccc(F)cc1 | -48.2%
COc1ccccc1C(CCNCc1ccc(N(C)C)cc1)c1ccc(OC(C)C)cc1 (stereo not drawn) | -73.8%
COC(=O)Cc1ccc(NC(=O)c2ccc3c(c2)C(=O)N(Cc2ccco2)C3=O)cc1 | -2.43%
COc1ccc(OC)c(NC(=O)CN2CCC(C(=O)c3ccc(C)cc3)CC2)c1 | -17.7%
CCc1c(C)nc2ncnn2c1N1CCC(C(=O)NCc2cccs2)CC1 | -44.4%
OCCN1CCN(Cc2cc(Cl)c3cccnc3c2O)CC1 | 16.6%
Cc1ccc(NC(=O)c2cc(=O)n(Cc3ccccc3)c(=O)[nH]2)cc1C | 35.8%
COc1ccc(C2Nc3ccccc3C(=O)N2O)cc1CN1CCOCC1 (stereo not drawn) | -2.72%
Clc1c(CSc2nc3ccccc3o2)nc2sccn12 | 5.65%
Cc1cc(NC(=O)CCN2CC(C)OC(C)C2)ccc1Br.Cl (stereo not drawn) | -7.73%
CCOC(=O)c1sc(NC(=O)c2ccc(S(=O)(=O)N3CCCCC3)cc2)nc1-c1ccccc1 | 18.1%
Cc1nn(CC(=O)NCc2ccccn2)c(C)c1[N+](=O)[O-] | -10.9%
Cc1ccc(-n2c(N)cc(=O)nc2SCC(=O)NC2CCCCC2)cc1C | 8.7%
COc1ccc(C(CC(=O)O)c2ccc3c(c2)OCO3)cc1 (stereo not drawn) | 14.7%
C/C(=N\NC(N)=O)c1ccc(Cl)cc1 | 6.12%
CN1CCN(Cc2nc3ccccc3c(=O)n2CC#N)CC1 | -2.87%
O=C(NCCC1=CCCCC1)c1cc(-c2ccccn2)nc2ccccc12 | 8.77%
COc1cccc(OC)c1C(=O)NC(=S)N1CCOCC1 | 17.2%
Cc1ccc(C)c2sc(N)nc12 | 22.6%
COc1ccc(C(=O)COC(=O)c2ccc3c(c2)OCO3)c(OC)c1 | -16.9%

Compound | hERG current change (%, negative = inhibition) at 10uM
CC1(C)C=Cc2cc3ccc(=O)oc3cc2O1 | 3.51%
CCOC(=O)Cn1c(=N)n(CCOc2cccc(C)c2)c2ccccc21.Cl | -62.2%
C/C(Cn1nnc2ccccc21)=N\OC(=O)c1cc(F)c(F)cc1Cl | -80.5%
CCN(CC)S(=O)(=O)c1ccc(N2CCN(C)CC2)c(NC(=O)COc2ccc(F)cc2Cl)c1 | -59%
COCc1c(C(=O)N2CCN(Cc3ccc4c(c3)OCO4)CC2)oc2ccccc12 | -40.8%
Cn1c(=O)c(=O)n(C)c2cc(N3CCCCC3)c(NS(=O)(=O)c3ccc(Br)cc3)cc21 | -65.1%
Cc1cccc(Nc2cc(C)nc3ccccc23)c1.Cl | -65.4%
CCCn1c(NC(=O)C2CCN(C(=O)c3ccccc3C)CC2)nc2ccccc21 | -16%
CCN(CC)CCCNC(=O)c1sc2nc(-c3ccc(F)cc3)cn2c1C | -71.1%
O=C1CC(c2ccc(F)cc2)Cc2nc(N3CCN(c4ccccc4)CC3)ncc21 (stereo not drawn) | 1.48%
COc1cccc(CNC23CC4CC(CC(C4)C2)C3)c1OCc1ccccc1.Cl | -50%
COc1ccc(OCC(O)Cn2c(Br)nc3c2c(=O)[nH]c(=O)n3C)cc1 (stereo not drawn) | -12.6%
CCN(CC)c1ccc(NC(=O)Nc2cccc3ccccc23)cc1 | 7.7%
CCCCNC(=O)c1cc2c(-c3ccc(Cl)cc3)nn(C)c2s1 | -7.09%
Cn1c(=O)n(C)c2cc(NC(=O)CSc3ccccc3)ccc21 | 4.01%
CN(C)CCNC(=O)c1ccccc1-c1cc2ccccc2c(=O)o1 | -54.6%
Cc1ccc(S(=O)(=O)N2CCN(CC(=O)N/N=C\c3cccnc3)CC2)cc1 | 0.297%
CCc1ccc(NC(=O)C(=O)NCCN2CCN(C(=O)c3ccco3)CC2)cc1 | -67%
Cc1ccccc1N1CCN(C2CCCN(C(=O)c3snnc3C)C2)CC1 (stereo not drawn) | 5.72%
CCCCNC(=O)CC1N=C2c3ccccc3N=C(SCC(=O)Nc3cccc(OC)c3)N2C1=O (stereo not drawn) | -10.6%
Cn1c(SCC(=O)N/N=C/C=C/c2ccco2)nc2ccccc21 | -42.9%
O=C(NC1CCCCC1)c1ccc(CNc2ccccc2)o1 | -9.19%
NC(=O)COC(=O)c1c2c(nc3ccccc13)CCC2 | 9.85%
ONC(=Nc1ccccc1Cl)c1ccccc1Cl | -14%

Compound | hERG current change (%, negative = inhibition) at 10uM
Cc1nc2c(ccc3nc(NC(=O)c4ccc5c(c4)OCCO5)sc32)s1 | -74.3%
CN(CCNC(=O)C1CCCN(c2ncnc3c2nc2n3CCCCC2)C1)Cc1ccccc1 (stereo not drawn) | -29.1%
O=[N+]([O-])c1ccc(N2CCN(c3ccccc3O)CC2)c(Cl)c1 | 9.9%
CC(C)(C)n1cnc2cc(NC(=O)c3ccc(Cl)cc3)ccc21 | -59.1%
CCc1cc(=O)oc2cc(OCC(=O)NCCCn3ccnc3)c(Cl)cc12 | -28.5%
COc1ccc(C(c2nnnn2Cc2ccc(F)cc2)N2CCN(c3ccccc3)CC2)cc1 (stereo not drawn) | -4.37%
CC(C)Cn1c(N)c(C(=O)CSc2nc3ncc(Cl)cc3[nH]2)c(=O)n(C)c1=O | -0.019%
CCN1CCN(C(c2ccc(F)cc2)c2nnnn2Cc2cccs2)CC1 (stereo not drawn) | -59.4%
COc1ccc(-c2nn(C)c(=O)c3ccccc23)cc1CNC(=O)C1CCCCC1 | -56.3%
COc1ccc(-c2nc(NC(=O)CCNC(=O)c3ccco3)sc2C)cc1 | -11.1%
CC(Oc1cccnc1[N+](=O)[O-])C(=O)Nc1ccc(Cl)cn1 (stereo not drawn) | -16.6%
COC(=O)c1ccc2nc(C)c(C)nc2c1 | 15.8%
Cc1ccccc1NC(=O)NCCCN1CCCC1 | 26.6%
CC(C)CCOC(=O)C[N+](C)(C)CCOC1CC2CCC1(C)C2(C)C.[Cl-] (stereo not drawn) | -16.3%
NC(=O)c1nsc(C(=O)N(CCCN2CCOCC2)C(C(=O)NC2CCCCC2)c2ccc(Cl)cc2)c1N (stereo not drawn) | -42.8%
O=C1CCCC2=C1C(Cc1ccccc1)C1=C(CCCC1=O)O2 | -3.32%
CCn1nnnc1SCC(=O)N1c2ccccc2CCc2ccccc21 | 2.92%
O=C(NCC(c1cccnc1)N1CCN(c2ccc(F)cc2)CC1)Oc1ccccc1 (stereo not drawn) | -26.4%
CCO[C@@H]1OC(C(N)=O)=C[C@H](c2cn(C(C)=O)c3ccccc23)[C@H]1CCCO | 6.45%
Cc1cccc(C(=O)NNC(=O)c2ccc(Br)cc2)c1 | 4.62%
COc1ccc(C)cc1NC(=O)CCN1CCN(c2ccccc2F)CC1.Cl | -19.9%
O=C(OCc1csc(-c2ccccc2)n1)c1ccccc1O | 29.6%
COc1cc(C(CCN2CCCC2)c2c(OC)cc(OC)c3c(C)cc(=O)oc23)cc(OC)c1OC (stereo not drawn) | -75.5%
CN(Cc1ccccc1)C(=O)c1cc2ccccc2o1 | -23%

Compound | hERG current change (%, negative = inhibition) at 10uM
Cc1ccccc1C(=O)NCC(c1ccco1)N1CCc2ccccc21 (stereo not drawn) | -55.7%
Cl.Oc1ccc(Nc2nc(N3CCCC3)c3ccccc3n2)cc1 | -70.2%
O=C(Nc1c2c(nn1-c1ccc(Cl)cc1)CS(=O)(=O)C2)C1CC1 | -26.8%
Cc1nc2ccc(NC(=O)N3CCC(c4ccccc4)C3)cc2nc1C (stereo not drawn) | -11.4%
O=C(CSc1nc2ccccc2c(=O)n1Cc1ccco1)Nc1cccc(O)c1 | 3.9%
COc1ccc([C@H]2CC(=O)C=C(/C=C/c3ccc(Cl)cc3)C2)cc1 | 12.8%
C=CCn1c(CCNC(=O)c2cccs2)nnc1SCC(=O)Nc1cccc(C(C)=O)c1 | 7.23%
Cc1ccc(S(=O)(=O)N2CCC(C(=O)OCC(=O)N3CCc4ccccc43)CC2)cc1 | -25.4%
CCn1cc(CNC(=O)c2cc(-c3ccccc3OC)nc3ccccc23)c(C)n1 | -19.5%
O=S(=O)(Nc1cccnc1)c1cccc(C(F)(F)F)c1 | -2.26%
CCOc1ccc(/C=C(\C)C(=O)c2c(C)cc(C)[nH]c2=O)cc1 | 5.24%
Cc1cc(Cl)c(S(=O)(=O)NCc2cccnc2)cc1OCC(N)=O | 10.1%
O=C(Nc1cc(-c2nc3ccccc3s2)ccc1Cl)c1ccc2c(c1)OCO2 | 7.51%
Nc1c(C(=O)NC2CCCCC2)nsc1C(=O)OCC(=O)NC1CCCCC1 | 12.5%
COc1cc(OC)cc(C(=O)N2CCC(C(=O)Nc3ccc4c(c3)OCCO4)CC2)c1 | 2.48%
Cc1ccc(/C=C/C(=O)NCc2ccccn2)o1 | -26.4%
O=C(CC1C(=O)NCCN1CC1CCCCC1)NCc1cc(F)ccc1F (stereo not drawn) | 1.77%
CC(C)n1cc(CN2CCC(n3nccc3NC(=O)C3CCCC3)CC2)cn1 | -1.92%
O=C(NCC1CCCN(Cc2ccc3nonc3c2)C1)c1cccc(C(F)(F)F)c1 (stereo not drawn) | -61.5%
Cc1ccc(C)c(OCc2cc(C(=O)NC3CCN(Cc4ccccc4)CC3)no2)c1 | -41.1%
COCCSc1ccccc1C(=O)N1CCN(c2ccccc2OC)CC1 | 8.73%
